# Reference: article PMC4336329 (PLoS ONE, 2015)
# The whole screen tested about 310,000 compounds, of which about 14,000 (4.5%) showed an effect of 50% or more. Effects have a minus sign here. The sample holds strong results, similar compounds and a random draw of the others, so the mix is not that of the screen.
# Target: human ether-à-go-go-related gene (hERG) potassium channel (human, UniProt Q12809)
# Experiment: primary screen, population patch clamp on CHO cells stably expressing hERG; higher = less effect of the substance
# 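Further: peak tail current of the secondary pulse compared with the same well before compound.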
# Sequence of human ether-à-go-go-related gene (hERG) potassium channel (Q12809 whole entry, looked up): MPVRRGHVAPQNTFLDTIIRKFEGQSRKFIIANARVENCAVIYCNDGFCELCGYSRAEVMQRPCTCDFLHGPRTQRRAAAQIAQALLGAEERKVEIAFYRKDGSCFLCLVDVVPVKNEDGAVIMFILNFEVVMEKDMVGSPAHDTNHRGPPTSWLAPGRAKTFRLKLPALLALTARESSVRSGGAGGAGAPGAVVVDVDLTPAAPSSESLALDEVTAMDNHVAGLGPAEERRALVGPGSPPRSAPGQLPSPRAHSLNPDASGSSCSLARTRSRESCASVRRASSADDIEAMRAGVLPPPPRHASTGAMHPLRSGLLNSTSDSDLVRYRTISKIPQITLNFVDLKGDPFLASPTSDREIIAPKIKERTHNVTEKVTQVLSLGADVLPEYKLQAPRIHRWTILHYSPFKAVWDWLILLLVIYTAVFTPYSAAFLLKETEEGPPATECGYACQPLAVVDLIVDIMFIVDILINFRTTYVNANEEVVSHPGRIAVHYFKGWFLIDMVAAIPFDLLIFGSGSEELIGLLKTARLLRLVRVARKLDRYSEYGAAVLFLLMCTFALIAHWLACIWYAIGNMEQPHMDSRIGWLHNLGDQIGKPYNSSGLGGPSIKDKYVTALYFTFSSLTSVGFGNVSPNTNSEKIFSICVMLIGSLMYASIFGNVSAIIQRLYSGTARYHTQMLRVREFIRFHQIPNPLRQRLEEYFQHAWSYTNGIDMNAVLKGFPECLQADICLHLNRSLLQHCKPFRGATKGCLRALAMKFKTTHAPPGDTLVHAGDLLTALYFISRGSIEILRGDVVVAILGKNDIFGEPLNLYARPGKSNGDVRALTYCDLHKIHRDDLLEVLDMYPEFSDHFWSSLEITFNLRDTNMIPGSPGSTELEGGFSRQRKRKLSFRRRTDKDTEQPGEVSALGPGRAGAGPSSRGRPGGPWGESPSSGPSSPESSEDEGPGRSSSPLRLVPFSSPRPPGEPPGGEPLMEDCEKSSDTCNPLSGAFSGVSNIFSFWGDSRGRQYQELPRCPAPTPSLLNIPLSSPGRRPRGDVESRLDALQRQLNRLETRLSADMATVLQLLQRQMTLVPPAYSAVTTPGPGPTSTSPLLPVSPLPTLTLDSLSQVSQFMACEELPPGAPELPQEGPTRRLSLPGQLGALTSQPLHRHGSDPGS
row,SMILES,"hERG current change (%, negative = inhibition) at 10uM"
1,CCC(c1nnnn1Cc1ccc(OC)cc1)N1CCN(C(=O)c2ccco2)CC1.Cl (centres unmarked),-55.5%
2,Cc1ccc(C2(O)CN(c3ccccc3C)C3=[N+]2CCS3)cc1.[Br-] (centres unmarked),-28.1%
3,O=C(CN1CCN(c2ccccn2)CC1)Nc1ccc(OCc2ccccc2)cc1,-45.3%
4,O=C(CN1C(=O)/C(=C/c2ccccc2)SC1=S)Nc1ncc(Cc2ccccc2)s1,7.31%
5,CCCn1c(N)c(C(=O)CN(C)CC(=O)Nc2ccccc2C(F)(F)F)c(=O)[nH]c1=O,-0.764%
6,CCOC(=O)c1nn(C23CC4CC(CC(C4)C2)C3)c2c1C(=O)N(c1ccc(C)cc1)C2=O,20.3%
7,O=C(O)C(=O)O.c1ccc(-c2ccccc2OCCCN2CCCCC2)cc1,-74.6%
8,Cc1oc2c(C)c3oc(=O)c(CCC(=O)N4C[C@H]5C[C@@H](C4)c4cccc(=O)n4C5)c(C)c3cc2c1C,-51.7%
9,CN(c1cccc(Cl)c1)S(=O)(=O)c1cccc(C(=O)NN2CCOCC2)c1,-14.1%
10,COc1cc(F)ccc1CN1CCC(n2nccc2NC(=O)C2CCOC2)CC1 (centres unmarked),-14.5%
11,Cc1cccc(OCC(=O)NNC(=O)C2CCN(c3ncnc4sc(C)c(C)c34)CC2)c1,-48.2%
12,COc1ccccc1C1CCN(Cc2ccc3ccccc3c2)CC1,-75%
13,C/C(CC(=O)Nc1ccccn1)=N\NC(=O)c1ccccc1O,6.73%
14,COc1ccc2cc(C(c3nnnn3Cc3ccc(F)cc3)N3CCCCCC3)c(=O)[nH]c2c1 (centres unmarked),-23.3%
15,Cc1ccc(-c2nc3ccc(NS(=O)(=O)c4ccccc4)cc3[nH]2)o1,-47.3%
16,OCCC1CN(Cc2cnc(-c3cccc4ccccc34)nc2)CCN1C1CCCCC1 (centres unmarked),-13.2%
17,O=C(NC(=S)Nc1ccc2cn[nH]c2c1)c1ccccc1,-2.32%
18,CC(C)(C)NC(=O)C(c1ccncc1)N(CC1CCCO1)C(=O)Cn1nnc(-c2ccc(F)cc2)n1 (centres unmarked),-3.33%
19,CC(=O)Nc1cccc(NC(C)=O)n1,19.6%
20,COc1ccc(NC(=O)CN(c2ccc(OC)c(Cl)c2)S(=O)(=O)c2ccccc2)c(OC)c1,8.77%
21,C/C=C/c1cc(OC)c2c(c1)[C@H](C)[C@@H](c1ccc(O)c(OC)c1)O2,15.9%

row,SMILES,"hERG current change (%, negative = inhibition) at 10uM"
1,Cc1ccc(SCC(=O)OCC(=O)N(C)CC(=O)Nc2ccc(F)cc2)cc1C,-38.7%
2,O=C(CN1CCN(C(=O)c2cccc(F)c2)CC1)Nc1ccccc1F,-70.1%
3,O=c1[nH]c2ccc(Cl)cc2c(O)c1Cc1ccccc1,12.6%
4,COc1ccc(C2C3=C(CCCC3=O)Nc3nc(SCc4ccc(C(=O)O)cc4)nn32)cc1OC (centres unmarked),-3.79%
5,CCN1CCCC1CNC(=O)CN1C(=O)COc2ccc(C)cc21 (centres unmarked),-12.4%
6,COc1ccccc1CCC(=O)N1CCC(n2nccc2NC(=O)C2CCOC2)CC1 (centres unmarked),23.1%
7,O=C(CCN1C(=O)/C(=C/c2ccco2)SC1=S)Nc1ccc(C(=O)O)c(O)c1,25.1%
8,CCOc1ccc(CN(C)C(=O)CCl)cc1,-1.2%
9,C/C(CC(=O)Nc1ccccc1Cl)=N\NC(=O)C(=O)NCCO,6.65%
10,CCN(CC(=O)Nc1cc(Cl)ccc1C)C(=O)CCOc1ccccc1C,18.4%
11,O=c1c2ccccc2nc2c3ccccc3c(NCc3ccccn3)nn12,-13.5%
12,COc1ccc(CCC(N)=O)cc1OC,11.1%
13,NC(=O)CSc1nc2sc(-c3ccccc3)cc2c(=O)n1N,11%
14,O=C(O)c1cccc(CSc2nc(-c3ccc(Cl)cc3)cc(C(F)(F)F)n2)c1,-0.199%
15,CCCOc1ccc(C2(C(=O)O)CCCC2)cc1,6.16%
16,NC(=O)N/N=C/c1cn(-c2ccccc2)nc1-c1cccnc1,4.92%
17,O=C(NCCO)/C(=C\c1ccco1)NC(=O)c1ccco1,1.44%
18,CN(C)c1ccc(C(CNC(=O)c2ccccc2F)c2c[nH]c3ccccc23)cc1 (centres unmarked),-8.6%
19,Cc1ccc(F)cc1NC(=O)c1ccc(NS(=O)(=O)c2ccc(Br)s2)cc1,-70%
20,O=C(OCc1nc2ccccc2[nH]1)C1CCCCC1,2.85%
21,COc1cccc(N2CCN(C(=O)c3cc4c(OC)c(OC)c(OC)cc4[nH]3)CC2)c1,9.11%

row,SMILES,"hERG current change (%, negative = inhibition) at 10uM"
1,FC(F)(F)c1cccc(N2CCN(c3nnnn3-c3ccccc3)CC2)c1,-25.3%
2,COc1cc(OC)nc(NC(=O)CSc2nc3ccccc3[nH]2)n1,-1.61%
3,CN(CCN1CCOCC1)Cc1nc(-c2ccc(Cl)cc2)no1,-28.1%
4,O=C(NCCCN1CCCCCC1)C1CC(=O)N(C2CCCC2)C1 (centres unmarked),5.99%
5,O=C(CSc1ccccc1C(=O)NCc1ccccc1)NC1CCCCCCC1,-8.1%
6,CCc1c(O)nc(SCC(N)=O)n(-c2ccccc2F)c1=O,7.56%
7,CS(=O)(=O)Cc1ccc(C(=O)NC2CCN(Cc3ccccc3)C2)cc1 (centres unmarked),-5.28%
8,CC(C)(C)n1nnnc1SCC(=O)Nc1nn(-c2ccccc2)nc1C(N)=O,9.33%
9,COc1cccc(C(=O)OCCN2CCOCC2)c1.Cl,6.33%
10,CCn1c(CSc2nc3ccccc3s2)nnc1SCC(=O)c1ccc2c(c1)OCCO2,-10.5%
11,O=C(COc1ccccc1)N1CCN(C(=O)c2ccco2)CC1,-8.03%
12,Cc1ccc([N+](=O)[O-])cc1NC(=O)CSc1nnc(C)n1CC1CCCO1 (centres unmarked),-14.6%
13,CCOC(=O)N1CCN(C(=O)Cn2c(C)cc3ccccc3c2=O)CC1,3.68%
14,S=C1SCN(Cc2cccnc2)CN1Cc1ccccc1,-54.7%
15,O=C(CN1CCCCCC1)N/N=C/c1cccc(Cl)c1,-37.5%
16,Cc1c(C(=O)NCCCN2CCOCC2)sc2nc(-c3ccc(F)cc3)cn12,-60.9%
17,C#CCOCCOCCOCCNc1nc(N2CCN(C(=O)[C@H]([C@@H](C)CC)n3cc([C@@H](N)Cc4ccc(O)cc4)nn3)CC2)nc(N2CCN(C(=O)[C@H]([C@@H](C)CC)n3cc([C@@H](N)CC(C)C)nn3)CC2)n1.Cl,0.378%
18,O=C(Cn1nc(-c2ccccc2)c2ccccc2c1=O)NN1CCOCC1,5.24%
19,CN1CCN(C2=C(Cl)C(=O)N(c3ccc(Cl)c(Cl)c3)C2=O)CC1,14.1%
20,COc1ccc(NC(=O)CN(Cc2ccccc2)Cc2ccccc2)cc1S(N)(=O)=O,-36.7%
21,CCC(C)n1c(SCC(=O)Nc2ccccc2C(F)(F)F)nc2ccsc2c1=O (centres unmarked),-14%

row,SMILES,"hERG current change (%, negative = inhibition) at 10uM"
1,COc1ccc(-n2c(Cc3cc(=O)[nH]c(=O)[nH]3)nnc2SCC(=O)Nc2cc(C(F)(F)F)ccc2Cl)cc1,-3.73%
2,CCOc1cc(C2Nc3ccccc3C(=O)N2c2ccccc2)ccc1O (centres unmarked),4.38%
3,C[C@H](CCC(=O)O)[C@H]1CC[C@H]2[C@@H]3CC[C@@H]4C[C@H](O)CC[C@]4(C)[C@H]3C[C@H](O)[C@]12C,11.8%
4,O=C(COc1ccc(C(=O)NCc2cccnc2)cc1)Nc1cccc(C(F)(F)F)c1,-60.6%
5,Cc1ccc(CS(=O)Cc2ccc(C(=O)NCc3ccccc3)o2)cc1 (centres unmarked),11%
6,O=C(c1cc(COc2c(F)cccc2F)on1)N1CCC(c2ccncc2)CC1,-38.5%
7,Cl.O=C(c1ccccc1)c1coc2ccc(O)c(CN3CCOCC3)c12,-60.7%
8,CCN(CC)C(=O)CCc1nnc(CCc2c[nH]c3ccccc23)o1,6.93%
9,Cl.O[C@@H](c1cc(C(F)(F)F)nc2c(C(F)(F)F)cccc12)[C@H]1CCCCN1,6.31%
10,CCCS(=O)(=O)N1CCCC(C(=O)NCCCN2CCN(c3ccccc3F)CC2)C1 (centres unmarked),-21.1%
11,O=C(c1cc2cc(F)ccc2[nH]1)N(Cc1cccnc1)CC1CCCN(C2CCCCC2)C1 (centres unmarked),-77.5%
12,C/C(=N\OCC(=O)Nc1cc(C)cc(C)c1)c1ccc2c(c1)OCCO2,-13%
13,COc1ccccc1Oc1ccc(S(=O)(=O)N2CCCCC2)cc1NC(=O)CCNC(C)=O,-55.1%
14,COc1ccccc1-n1c(SCC(=O)NC2CCS(=O)(=O)C2)nc2cc([N+](=O)[O-])ccc21 (centres unmarked),-16.2%
15,O=C(NCCN1C(=O)S/C(=C\c2cccnc2)C1=O)c1cccc(OC(F)F)c1,-48.7%
16,CCN(CC)CCn1c(NCc2cccc(OC)c2)nc2ccccc21.Cl,-57.8%
17,CC(CNC(=O)CCC(=O)N1CCOc2ccccc21)c1ccccc1 (centres unmarked),-9.84%
18,CN1CCC(=NOc2ccc([N+](=O)[O-])cc2)CC1,-74.8%
19,Cc1cc(NC(=S)N(CCN2CCCCC2)Cc2ccco2)ccc1Cl,-55.3%
20,Cc1cccc(C)c1OCC(=O)N1CC2(C)CC1CC(C)(C)C2 (centres unmarked),-7.94%
